Measurements: PubChem BioAssay (NCATS)
Inconclusive results are not listed. Activity calls are given as the source filed them. The call rests on the fitted dose curve; in most records, active means well fitted cell-killing curve with a large enough effect; inconclusive means small, poorly fitted or top-dose-only effect, or effect the other way; inactive means no such curve, though single readings can be large or run the other way.

Experiment: Quantitative High-Throughput drug screen in 47 multiple myeloma cell lines against the NCATS MIPE library collection: KMS26_JCRB cell viability assay (AID 1918975); further: nearly all actives have a fitted effect of over 45% in size
Conditions: KMS26 myeloma cells viability, CellTiter-Glo ATP, 48 h; series mostly up to 45.8 µM
Summary of the method: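 Myeloma cell lines, 500 cells per well, exposed to MIPE 4.0 library compounds for 48 h at 37C, 5% CO2. Viability from ATP by CellTiter-Glo luminescence; normalised to DMSO (100%) and media-only (0%) wells.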
Potency means the concentration at half of the fitted maximal effect.

| Structure (SMILES) | Potency |
| --- | --- |
| Cc1ccc(NC(=O)C2(c3ccc4c(c3)OC(F)(F)O4)CC2)nc1-c1cccc(C(=O)O)c1 | 0.059 µM (active) |
| COc1ccc(C(=O)CC2(O)C(=O)Nc3c(Cl)ccc(Cl)c32)cc1 (stereo not drawn) | 2.96 µM (active) |
| Cc1ccc(-c2ncn(-c3ccc(Nc4nccc(-c5cccc(N6CCOCC6)c5)n4)cc3)n2)cn1 | 0.469 µM (active) |
| CCCCOc1c(C(=O)c2c(F)cc(C)cc2F)cnc2n[nH]cc12 | 3.72 µM (active) |
| CC(=O)c1c(C)c2cnc(Nc3ccc(N4CCNCC4)cn3)nc2n(C2CCCC2)c1=O | 18.7 µM (active) |
| CNC(=O)c1ccc(N2C(=S)N(c3cnc(C#N)c(C(F)(F)F)c3)C(=O)C23CCC3)cc1F | 1.48 µM (active) |
| O=c1[nH]nc(Sc2ncc([N+](=O)[O-])s2)n1-c1ccc2c(c1)OCCO2 | 1.48 µM (active) |
| CN(C)CC=CC(=O)Nc1cc2c(Nc3ccc(F)c(Cl)c3)ncnc2cc1O[C@H]1CCOC1 | 6.62 µM (active) |
| Cn1c2ccccc2c2c3c(c4c5ccccc5n(CCC#N)c4c21)CNC3=O | 14.8 µM (active) |
| CC(NCc1ccc2c(c1)nc(NC(=O)c1ccc(-c3cn[nH]c3)s1)n2CC(C)(C)O)C(C)(C)C (stereo not drawn) | 0.743 µM (active) |
| C#Cc1cccc(Nc2ncnc3cc(OC)c(OCCCCCCC(=O)NO)cc23)c1 | 0.105 µM (active) |
| CC1(O)CC(c2nc(-c3ccc4ccc(-c5ccccc5)nc4c3)c3c(N)nccn23)C1 (stereo not drawn) | 0.833 µM (active) |
| CC(=O)OCC(=O)[C@@]1(O)[C@H](C)C[C@H]2[C@@H]3C=C(C)C4=Cc5c(cnn5-c5ccccc5)C[C@]4(C)[C@@H]3[C@@H](O)C[C@@]21C | 10.5 µM (active) |
